Laboratory results from PubChem BioAssay AID652208 (Broad Institute, 2013).
Results with a measured potency or affinity are listed apart. Values without a mark were called inactive.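 Rule for the calls: active = Loss of cell signal with fitted half-effect dose at or below twice the top valid tested dose; inconclusive = Poor fit, or flat fit from -70 to -30 percent; inactive = Half-effect above limit, rising signal, or flat within 30 percent.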

assay: HEK293T cell cytotoxicity, dose response, cytotoxicity control for HIV Vif inhibitor project, cherry-picks (AID 652208); conditions: HEK293T viability, CellTiter-Glo luminescence, 24 h; series mostly up to 26 µM; activity change, negative = cytotoxicity: at the top concentration;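 note: 0% = median neutral control wells and -100% = median staurosporine control wells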

Structure (SMILES)	activity change, negative = cytotoxicity
Cc1nnc2ccc(-c3ccc(NS(=O)(=O)c4ccc(F)cc4F)cc3)nn12	-2.74%
CCC(C)NC(=O)Cn1c(=O)n(-c2ccccc2)c(=O)c2ccc(C(=O)NCc3ccco3)cc21 (stereo not drawn)	-1.22%
N#Cc1c2ccc(OCC(N)=O)cc2n2ccccc12	-2.27%
COc1ccc2cc(CCNS(=O)(=O)c3ccc(NC(C)=O)cc3)c(=O)[nH]c2c1	-0.974%
Cc1ccc(N(C)S(=O)(=O)c2ccc(-c3ccc(=O)[nH]n3)s2)cc1C	-19.2%
COc1ccc(C(=O)NCc2oc(-c3ccccc3)cc2C(=O)O)cc1	5.02%
Cc1ccc(C(C)C)c(OCC#CCN2CCOCC2)c1	2.59%
CCc1nnc(NC(=O)c2sc3nc4cc(C)ccc4cc3c2N)s1	3.92%
COc1ccc(NC(=O)C2(C)Cc3c(-c4cccc(NC(C)=O)c4)ccnc3O2)cn1 (stereo not drawn)	-11.7%
O=C(c1cc(Cl)c(=O)n(Cc2ccccc2)c1)N1CCOCC1	13.2%
O=C(NCc1ccccn1)c1ccc(Cn2c(=S)[nH]c3ccc(Br)cc3c2=O)cc1	-1.11%
CCOC(=O)C1(Cc2cccc(OC)c2)CCN(CCO)CC1	-13.8%
N#CC(C(=O)NCCc1ccccc1)c1nc2ccccc2nc1N1CCOCC1 (stereo not drawn)	-10.5%
Cc1c(NC(=O)c2cc3ccccc3oc2=O)c(=O)n(-c2ccccc2)n1C	6.31%
Cc1cc(-c2nnc(SCC(=O)c3ccc(Cl)cc3)o2)no1	-6.3%
COc1ccc(OC)c(NC(=O)c2nc(-c3ccccc3)oc2C)c1	-7.11%
Cc1cc(NC(=O)CSc2nc3ccccc3c(=O)n2-c2ccccc2)no1	1.64%
CCc1cccc2cc3c(N)c(C(=O)Nc4ccc(S(=O)(=O)N5CCCC5)cc4)sc3nc12	0.681%
